The text below walks through data of PubChem BioAssay (NCI).

About 83,000 compounds went through this panel and 20% of them were active in at least one assay; those are over-represented in the sample as a whole.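 Cells were grown in 96-well plates and exposed to the test compound at a single concentration for 48 hours; results are reported as percent growth, with values below 10 considered active.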 Unmarked numbers belong to inactive results. Activity calls are given as the source filed them.

Test systems include SK-MEL-2 melanoma; EKVX NSCLC; SN12C renal; UO-31 renal; ACHN renal; CAKI-1 renal; A498 renal; CCRF-CEM leukemia; MOLT-4 leukemia; RPMI-8226 leukemia; OVCAR-8 ovarian; OVCAR-5 ovarian; OVCAR-4 ovarian; SK-OV-3 ovarian; IGROV1 ovarian; OVCAR-3 ovarian; HS 578T breast; NCI/ADR-RES ovarian; SR leukemia; TK-10 renal.
What all share (assay): NCI-60 one-dose screen, 48 h (100 = growth as untreated, 0 = no growth, -100 = all killed)
Holding throughout (conditions): 10 µM unless noted

As to `N#CCCN=Nc1c(O)[nH]c2ccc([N+](=O)[O-])cc12`, the growth was 95.6% in the test with SK-MEL-2 melanoma; 91.3% in the test on EKVX NSCLC; 98.7% in the test on SN12C renal; 76.9% in the test on UO-31 renal; 96.3% with ACHN renal; 86.1% with CAKI-1 renal. In addition, the growth with A498 renal was 94.3%; in the test on CCRF-CEM leukemia it was 103%; in the test with MOLT-4 leukemia, 100%; in the test on RPMI-8226 leukemia it was 105%; with OVCAR-8 ovarian it was 102%; with OVCAR-5 ovarian, 97%. In addition, the growth in the test with OVCAR-4 ovarian was 105%; with SK-OV-3 ovarian, 86%; in the test on IGROV1 ovarian it was 99.6%; in the test on OVCAR-3 ovarian it was 103%; in the test on HS 578T breast, 103%; in the test on NCI/ADR-RES ovarian, 104%.
As to `COc1ccc(S(=O)(=O)N2CCN(C)CC2)cc1NC(=O)c1[nH]c(C)c2c1CCCCC2=O`, the growth was 79.6% in the test on SK-MEL-2 melanoma; 58.4% in the test on EKVX NSCLC; 60.4% in the test on SN12C renal; 37% in the test on UO-31 renal; 58.6% in the test with ACHN renal; 21.2% with CAKI-1 renal. Moreover, the growth was 60.9% in the test with A498 renal; 75.5% with CCRF-CEM leukemia; 58.2% with SR leukemia; 32.6% with RPMI-8226 leukemia; 63% with OVCAR-8 ovarian; 59.5% with OVCAR-5 ovarian. Also, the growth was 57% in the test on OVCAR-4 ovarian; 44.7% in the test on SK-OV-3 ovarian; 66.6% in the test with OVCAR-3 ovarian; 28.9% with HS 578T breast; 96.9% in the test with NCI/ADR-RES ovarian.
With `COc1cc2c(cc1-c1c(C)noc1C)ncc1nc(-c3ccccn3)n([C@H](C)COC(F)F)c12`, the growth is 76.3% in the test on SK-MEL-2 melanoma; 59% in the test on EKVX NSCLC; 62.8% in the test with SN12C renal; 18.8% with UO-31 renal; 40.1% in the test on ACHN renal; 34.2% with CAKI-1 renal. Further, the growth was -12.2% (active) with A498 renal; 41% in the test on CCRF-CEM leukemia; 44.4% in the test on MOLT-4 leukemia; 27.8% with SR leukemia; 8.62% (active) in the test with RPMI-8226 leukemia; 35.1% in the test on OVCAR-8 ovarian. Besides, the growth with OVCAR-5 ovarian is 76.6%; in the test on OVCAR-4 ovarian, 52.6%; in the test with SK-OV-3 ovarian, 9.97% (active); in the test on IGROV1 ovarian it was 52.6%; in the test with OVCAR-3 ovarian, 47.4%; with HS 578T breast, 3.88% (active). In addition, in the test with NCI/ADR-RES ovarian, the growth was 33.6%.
For the compound `Cc1ncc(C(=O)Nc2ccc(CN3CCN(C)CC3)c(C(F)(F)F)c2)cc1C#Cc1cnc2cccnn12`, the growth with SK-MEL-2 melanoma was -55.4% (active); in the test with EKVX NSCLC, -3.95% (active); in the test on SN12C renal, 0.116% (active); in the test on UO-31 renal, 1.45% (active); in the test on ACHN renal it was -1.57% (active); in the test on CAKI-1 renal it was -16.7% (active). For the same compound, the growth with CCRF-CEM leukemia was 5.77% (active); in the test with MOLT-4 leukemia, -0.188% (active); in the test on SR leukemia it was -14.9% (active); in the test with RPMI-8226 leukemia, 2.24% (active); in the test on OVCAR-8 ovarian, 6.1% (active); in the test with OVCAR-5 ovarian, 13.8%. Further, the growth in the test with OVCAR-4 ovarian is -17% (active); in the test on SK-OV-3 ovarian, 22.9%; in the test with IGROV1 ovarian, 5.84% (active); in the test on OVCAR-3 ovarian, -0.593% (active); in the test with HS 578T breast it was -15.5% (active); in the test with NCI/ADR-RES ovarian it was 8.62% (active).
Turning to `O=c1cc(/C(=C2/C=CC=N2)c2ccc[nH]2)c2cc(Cl)ccc2o1`, the growth with SK-MEL-2 melanoma was 62.4%; in the test on EKVX NSCLC, 44.8%; in the test on UO-31 renal, 41%; with TK-10 renal it was 63%; in the test on ACHN renal, 48%; with CAKI-1 renal it was 55.7%. The growth in the test on A498 renal is 10.8%; in the test on CCRF-CEM leukemia, 28.3%; in the test on MOLT-4 leukemia it was 7.2% (active); in the test with SR leukemia it was 23.7%; in the test with RPMI-8226 leukemia it was 51%; with OVCAR-8 ovarian, -4.06% (active). For the same compound, the growth with OVCAR-5 ovarian was 93.1%; in the test with OVCAR-4 ovarian it was 77%; in the test with SK-OV-3 ovarian, 34.8%; in the test with IGROV1 ovarian, 31.5%; in the test with OVCAR-3 ovarian, -20.3% (active); with HS 578T breast, 22.2%. Also, in the test on NCI/ADR-RES ovarian, the growth is 5.06% (active).
For the compound `CC(C)(CCCN=C(N)Nc1ccc(Cl)cc1)c1ccc(F)cc1`, the growth is 94.6% in the test with SK-MEL-2 melanoma; 71.7% in the test with EKVX NSCLC; 58.5% in the test with UO-31 renal; 72.4% with TK-10 renal; 67.4% with ACHN renal; 74.7% with CAKI-1 renal. For the same compound, the growth was 77.6% in the test with A498 renal; 53.7% with CCRF-CEM leukemia; 37.7% in the test with MOLT-4 leukemia; -13.6% (active) in the test on SR leukemia; 11% in the test on RPMI-8226 leukemia; 87.3% in the test on OVCAR-8 ovarian. The growth was 75.8% in the test on OVCAR-5 ovarian; 54.4% with OVCAR-4 ovarian; 94.7% in the test with SK-OV-3 ovarian; 55.2% with IGROV1 ovarian; 71.2% with OVCAR-3 ovarian; 83.2% in the test with HS 578T breast.
Turning to `COc1ccc(-n2nc(C)c3c(Nc4ccc(NC(=O)Nc5cccc(C(F)(F)F)c5)cc4)ncnc32)cc1`, the growth in the test with SK-MEL-2 melanoma is -21.1% (active); in the test on EKVX NSCLC it was 10.1%; with SN12C renal it was 22.5%; in the test on UO-31 renal it was -44.9% (active); with ACHN renal, -10.2% (active); in the test with CAKI-1 renal it was -18.9% (active). Moreover, the growth with A498 renal was 48.5%; in the test with CCRF-CEM leukemia, 18.2%; with MOLT-4 leukemia, 8.98% (active); in the test with SR leukemia it was 21.2%; with RPMI-8226 leukemia, -10.9% (active); with OVCAR-8 ovarian it was 2.63% (active). Besides, the growth in the test on OVCAR-5 ovarian was 2.66% (active); in the test with OVCAR-4 ovarian it was 7.24% (active); in the test with SK-OV-3 ovarian it was 16.9%; in the test on IGROV1 ovarian it was 7.48% (active); in the test on OVCAR-3 ovarian, -31.6% (active); with HS 578T breast, -6.67% (active). Besides, in the test on NCI/ADR-RES ovarian, the growth is 4.85% (active).
Turning to `COc1ccc(Nc2nc(SC)nc(-c3cccc([N+](=O)[O-])c3)c2C#N)cc1`, the growth in the test with SK-MEL-2 melanoma was 94.9%; in the test with EKVX NSCLC it was 70.5%; in the test on SN12C renal, 64.5%; with UO-31 renal, 17.7%; in the test on ACHN renal, 16.9%; with CAKI-1 renal it was 63%. Also, the growth with A498 renal is 57.8%; in the test on CCRF-CEM leukemia, 114%; in the test on MOLT-4 leukemia it was 99.8%; with RPMI-8226 leukemia it was 98.4%; in the test with OVCAR-8 ovarian it was 39.4%; with OVCAR-5 ovarian it was 76.5%. Besides, the growth is 2.52% (active) in the test with OVCAR-4 ovarian, 46.4% in the test on SK-OV-3 ovarian, 74.5% in the test on OVCAR-3 ovarian and 42.1% in the test on HS 578T breast.
